Screening results (PubChem)
CYP2C9 inh: inhibitors of human CYP2C9; CYP2C9 Supersomes, luciferin-H conversion, luminescence; AID 777; 20% of 96,000 active; P11712; inhibition, % at 5 µM;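 active = blocking of liver enzyme CYP2C9 beyond about 50% at 5 µM, limit read from the data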
CYP2C19 inh: blocks human cytochrome P450 2C19 | inhibition, % at 5 µM | CYP2C19 Supersomes, luciferin-H EGE luminescence, 30 min | P33261 | 21% of 96,000 active;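 active = CYP2C19 inhibition above a set limit at 5 µM in the primary screen, cut at about 50% in these data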;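 note: plate controls were negative control wells for no effect and 2.5 mM tranylcypromine positive control for full effect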
CYP2C19 act: cytochrome P450 2C19 (human) activation; AID 1025; recombinant CYP2C19, luciferin-H EGE luminescence; stronger effect = higher value; 0 = fully inhibited enzyme, 1 = untreated enzyme; activation factor at 5 µM; 96,000 tested, under 10 active; P33261;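 active = activation factor of at least 2 at 5 µM in the primary screen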;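 note: 0 = wells with 2.5 mM tranylcypromine and 1 = vehicle-only wells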
CYP2C9 activ: CYP2C9 (human) activation; recombinant CYP2C9, luciferin-H conversion, luminescence; stronger effect = higher value; factor 1 = untreated enzyme, 0 = blocked; activation factor at 5 µM; 1.4% of 96,000 active; P11712;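 active = activation factor of 2 or more for CYP2C9 at a 5 µM dose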;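 note: 0 = sulfaphenazole-blocked wells and 1 = vehicle-only wells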
MRP reversal: compounds reversing MRP-mediated drug resistance; 0.04% of 85,000 active; H69AR cells + 2 uM doxorubicin, CellTiter-Glo, 72 h; AID 602; differential viability (reversal), % at 10 µM;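 active = viability drop by adding the cancer drug above about 55%, with treated viability meeting a 40% cutoff, limit read from the data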;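 note: viability without doxorubicin minus viability with 2 µM doxorubicin for each compound; larger differential means the compound sensitizes cells more to doxorubicin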
MRP-1 activ: activators of MRP-1; H69AR cells + doxorubicin, viability rescue, CellTiter-Glo; 0.61% of 140,000 active; viability increase, % at 10 µM; AID 799;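 active = viability gain under doxorubicin at or above a set limit, the compound median plus 3 SD, cut at about 4.7% in these data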;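 note: MRP-1 overexpressing cells given doxorubicin 25 µM after compound pretreatment; 18-22 h compound pretreatment then 72 h with doxorubicin before readout; 0% = doxorubicin-only wells and 100% = vehicle-treated cells without doxorubicin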
Starred values were filed as active, the others as inactive; nt = not tested or not shown. Shown are actives, neighbours in structure and some others; about 21% of the full set was active somewhere.

SMILES	CYP2C9 inh	CYP2C19 inh	CYP2C19 act	CYP2C9 activ	MRP reversal	MRP-1 activ
COc1cccc(/C=N/NC(=O)c2ccccc2N(Cc2ccccc2)S(=O)(=O)c2ccccc2)c1OC	80*	42	0.6	0.2	nt	-3
CCOC(=O)CC(NC(=O)c1cc2ccccc2oc1=O)c1cccc([N+](=O)[O-])c1 (stereo unspecified)	nt	nt	nt	nt	nt	-1
CC(=O)c1ccc(Nc2ncnc3c2oc2ccccc23)cc1	42	12	0.9	0.6	2	0
CCc1nnc(NC(=O)CSc2nnc(COc3ccccc3)n2Cc2ccccc2)s1	nt	nt	nt	nt	-22	-3
O=C(c1ccco1)c1cn[nH]c1-c1ccc(Cl)cc1O	51*	92*	0.1	0.5	-2	0
Cc1cc(C)nc(NC(=O)C(c2ccccc2)c2ccccc2)n1	71*	21	0.8	0.3	nt	-2
CC#C[C@]1(O)CC[C@H]2[C@@H]3CCC4=CC(=O)CCC4=C3[C@@H](c3ccc(N(C)C)cc3)C[C@@]21C	nt	nt	nt	nt	nt	-3
